An excerpt weighted towards active compounds, which were near 3.2% of everything screened.
MsrA inhibitor = inhibits bovine methionine sulfoxide reductase A; purified bovine MsrA, absorbance read-out; inhibition, % at 15.5 µM; actives 0.75% (n = 360,000)
rCAG binder = molecules binding r(CAG) RNA repeats. AID 651821. actives 1.3% (n = 370,000). inhibition, % at 3 µM. r(CAG) RNA repeat, TO-PRO-1 dye displacement fluorescence;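 active = inhibition above the plate cutoff, the mean of all test compounds on that plate plus 3 SD, cut at about 35% in these data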;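 also: higher means more dye released from RNA so lower well fluorescence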
DAGLB inh = blocks human DAGLB lipase activity | HEK293T DAGLB membrane lysate, EnzChek fluorogenic substrate | inhibition, % at 5.17 µM | actives 0.059% (n = 340,000) | AID 504411; in the data active = inhibition above about 34%
Pemphigus Ab inh = human desmoglein-3 autoantibody binding inhibition; DSG3-coupled beads, scFv-anti-DSG3-GFP binding, flow cytometry; active compounds read low; binding (percent of control), % at 10 µM; actives 0.48% (n = 310,000);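 active = binding more than 3 SD below its plate's average and above zero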;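 also: hits lower antibody fragment binding to DSG3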
Target sequence (P32926 whole entry, looked up, the tested form may be a part): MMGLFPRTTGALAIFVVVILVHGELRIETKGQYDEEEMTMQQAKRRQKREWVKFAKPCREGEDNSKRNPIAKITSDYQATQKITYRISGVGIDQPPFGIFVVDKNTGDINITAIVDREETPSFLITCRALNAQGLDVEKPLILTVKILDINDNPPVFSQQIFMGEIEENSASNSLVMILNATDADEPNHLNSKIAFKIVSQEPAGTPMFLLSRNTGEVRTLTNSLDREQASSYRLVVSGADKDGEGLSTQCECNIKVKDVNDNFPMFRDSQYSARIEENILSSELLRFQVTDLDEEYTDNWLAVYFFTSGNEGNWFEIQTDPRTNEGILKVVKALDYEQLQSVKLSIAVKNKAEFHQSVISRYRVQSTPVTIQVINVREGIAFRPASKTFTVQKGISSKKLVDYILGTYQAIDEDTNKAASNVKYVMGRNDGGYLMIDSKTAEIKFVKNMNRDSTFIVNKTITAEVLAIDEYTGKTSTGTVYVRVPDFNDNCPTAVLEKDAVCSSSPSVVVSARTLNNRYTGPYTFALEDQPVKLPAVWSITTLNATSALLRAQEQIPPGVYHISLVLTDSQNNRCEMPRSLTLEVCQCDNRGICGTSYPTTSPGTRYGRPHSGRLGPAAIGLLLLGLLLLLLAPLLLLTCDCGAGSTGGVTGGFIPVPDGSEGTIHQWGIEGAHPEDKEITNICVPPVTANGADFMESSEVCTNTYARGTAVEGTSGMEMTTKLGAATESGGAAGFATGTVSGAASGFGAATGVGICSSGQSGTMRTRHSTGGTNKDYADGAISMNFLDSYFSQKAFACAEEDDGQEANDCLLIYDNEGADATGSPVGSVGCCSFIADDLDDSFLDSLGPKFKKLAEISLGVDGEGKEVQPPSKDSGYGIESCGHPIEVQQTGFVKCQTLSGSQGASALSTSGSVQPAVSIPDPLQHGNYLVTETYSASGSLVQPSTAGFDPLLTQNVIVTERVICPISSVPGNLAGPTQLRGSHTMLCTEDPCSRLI
MsrA act = activates bovine MsrA enzyme. purified bovine MsrA, absorbance read-out. activation, % at 10.6 µM. actives 0.3% (n = 360,000). AID 602163; in the data active = activation above about 7.5%
NadD block = inhibitors of Staphylococcus aureus NadD | purified NadD enzyme, colorimetric absorbance read-out | inhibition, % at 20 µM | actives 0.78% (n = 360,000) | AID 602399; in the data active = inhibition above about 26%
MsrA conf = confirmation of bovine MsrA inhibitors; shares compounds with MsrA inhibitor; purified bovine MsrA, absorbance read-out; inhibition, % at 15.5 µM; actives 41% (n = 2,300);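 also: coupled to thioredoxin reductase with NADPH and selenocystamine and DMSO as substrate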
Of the large screens only hits and unclear results are named; the others gave an inactive call (follow-up assays come after a bar, where shown). Rule as the data show it, unless noted: active = inhibition above about 4.5%; inactive = the rest.

Cc1c(=O)n(OCc2ccccn2)c2ccccc2[n+]1[O-]	MsrA inhibitor 4.9 | MsrA conf inactive
CCOC(=O)Cc1nc(N2CCN(Cc3cccc4c3OCO4)CC2)c2c(C)c(C(=O)OCC)sc2n1	none (no result: MsrA inhibitor, DAGLB inh, Pemphigus Ab inh, MsrA act, NadD block)
O=S1(=O)CC2c3ccccc3CN2CN1Cc1ccccc1 (stereo unspecified)	none (no result: MsrA inhibitor, DAGLB inh, Pemphigus Ab inh, MsrA act, NadD block)
COc1ccc(-c2cnnc(N/N=C/c3ccc(O)cc3)n2)cc1	none
Cc1ccc(-c2cc(C(=O)NN=Cc3cccc(OCc4ccccc4)c3)[nH]n2)cc1C	none (no result: MsrA inhibitor, DAGLB inh, Pemphigus Ab inh, MsrA act, NadD block)
O=C(OC12CCCN(C1)/C(=C/c1ccncc1)C2)c1ccc(Cl)cc1 (stereo unspecified)	none (no result: MsrA inhibitor, DAGLB inh, Pemphigus Ab inh, MsrA act, NadD block)
Cc1ccc(NC(=O)CCS(=O)(=O)c2ccccc2)c(C)c1	none (no result: MsrA inhibitor, DAGLB inh, Pemphigus Ab inh, MsrA act, NadD block)
Cn1c(C(C#N)C(=O)c2ccco2)nc2ccccc21 (stereo unspecified)	MsrA inhibitor 5.1 (no result: Pemphigus Ab inh) | MsrA conf 5.5
O=C(Cc1cccc(NC(=O)C2CCN(C(=O)c3ccccc3)CC2)c1)Nc1cccc(C(=O)N2CCCCC2)c1	none
Cc1[nH]c2ccccc2c1C(C#N)(C#N)C1C(=O)c2ccccc2C1=O	MsrA inhibitor 47 | MsrA conf 46
COc1ccc(Cn2cc(CN3[C@@H](CC(C)C)COc4ccc(Cl)cc4S3(=O)=O)nn2)cc1	none (no result: MsrA inhibitor, DAGLB inh, Pemphigus Ab inh, MsrA act, NadD block)
CC(=O)c1ccc(Nc2ccc([N+](=O)[O-])c3nonc23)cc1	MsrA inhibitor 7.0 | MsrA conf inactive
COc1ccc(/C=C/C2=NNC(=O)CC2)cc1	MsrA inhibitor 5.5 | MsrA conf 4.7
Fc1ccc2cc(C3=CCCCC3)ncc2c1	none (no result: DAGLB inh, Pemphigus Ab inh, MsrA act, NadD block)
N#CCC[C@@H]1CC[C@]2(CCCN(Cc3ccc(Br)cc3)C2)O1	none (no result: MsrA inhibitor, DAGLB inh, Pemphigus Ab inh, MsrA act, NadD block)
CC1(CC(=O)N/N=C/c2cc(Br)c(O)cc2O)OCCO1	MsrA inhibitor 6.1 | MsrA conf 5.3
O=C(/C=C/NNC(=O)c1ccccc1)c1ccc(Br)cc1	none
CC(/C=C/c1ccc2c(c1)OCO2)=N/NC(=O)c1cccnc1	MsrA inhibitor 7.2 | MsrA conf 5.5
COc1ccc(/C=N/NC(=O)c2c(C)n(C)c3ccc(OC)cc23)c(OC)c1	MsrA inhibitor 4.9 | MsrA conf inactive
Cc1ccc(/C=N/NC(=O)c2ccncc2)o1	MsrA inhibitor 5.7 | MsrA conf 4.6
Cn1c(=O)c2c(nc(N/N=C/c3ccco3)n2C)n(C)c1=O	MsrA inhibitor 6.2 (no result: Pemphigus Ab inh) | MsrA conf 6.8
Cc1cc(C(=O)N/N=C/C=C/c2ccccc2)n[nH]1	MsrA inhibitor 5.8 | MsrA conf 5.1
COc1ccc(C#Cc2c(-c3ccccc3OC)oc3ccccc23)cc1	none (no result: DAGLB inh, Pemphigus Ab inh, MsrA act, NadD block)
CCn1c(/C=C/c2c(C)[nH]c3ccccc23)nc2ccccc2c1=O	none
COc1ccc(C(=O)Nc2ccc(Oc3nc(C)nc4sc(-c5ccccc5)cc34)cc2)cc1OC	none
COc1cc(/C=N/NC(=S)NCCN2CCOCC2)cc(OC)c1O	MsrA inhibitor 5.2 | MsrA conf 5.7
CC(C)Cc1ccc(-c2ccc3nccn3c2)cc1	none (no result: DAGLB inh, Pemphigus Ab inh)
O=C(O)c1ccc(/C=N/Nc2ccc(F)cc2F)cc1	MsrA inhibitor 5.6 | MsrA conf inactive
Cc1cccnc1C1=NOC(Cc2ccccc2)C(=O)N1Cc1ccccc1F (stereo unspecified)	none (no result: DAGLB inh, Pemphigus Ab inh)
COC(=O)c1cn(-c2ccc3c(c2)[C@]2(CC(=O)N(C)C2c2ccccc2)C(=O)N3CC(C)C)nn1 (stereo partly specified)	none (no result: MsrA inhibitor, DAGLB inh, Pemphigus Ab inh, MsrA act, NadD block)
Cc1ccc(C(=O)N(CC(=O)NC2CCCC2)c2ccccc2C)s1	none
COc1ccc(/C=C/C(=O)c2c(O)ccc3c(C)cc(=O)oc23)cc1	MsrA inhibitor 5.4 | MsrA conf 5.1
CCCCC(=O)N/N=C/c1ccc(-c2ccc([N+](=O)[O-])cc2)o1	none
COCCNC(=O)C1CCCN(C(=O)c2sccc2C)CC1 (stereo unspecified)	none (no result: DAGLB inh, Pemphigus Ab inh)
Cc1ccc(-c2nnc(SCC(=O)N/N=C/c3c(C)nn(-c4ccccc4)c3C)n2-c2ccccc2)cc1	none
O=C(Nc1ccc(C(O)c2ccccc2)cc1)[C@@H]1O[C@H](CO)[C@@H](O)[C@H]1O (stereo partly specified)	none (no result: DAGLB inh, Pemphigus Ab inh)
COc1cc(C=NNC(=O)c2ccc(NS(=O)(=O)c3cccs3)cc2)cc(Br)c1O	MsrA inhibitor 5.6 (no result: Pemphigus Ab inh) | MsrA conf 6.0
O=C(COC(=O)c1ccc(O)cc1)Nc1cc(S(=O)(=O)N2CCOCC2)ccc1N1CCOCC1	none (no result: DAGLB inh, Pemphigus Ab inh, MsrA act, NadD block)
COCCn1c(=NC(=O)c2ccc3c(c2)OCCO3)sc2cc(S(N)(=O)=O)ccc21	MsrA inhibitor 6.2 | MsrA conf inactive
CCCc1cc(=O)[nH]c(N/N=C/C=C\c2ccccc2)n1	MsrA inhibitor 6.7 | MsrA conf 5.5
O=C(O)CCNC(=O)/C(=C\C=C\c1ccccc1)NC(=O)c1ccccc1	MsrA inhibitor 6.8 | MsrA conf inactive
O=C(NC(=S)Nc1ccccc1)c1ccc(-c2ccccc2)cc1	none
COC(=O)Cn1c(=NC(=O)c2ccc(S(=O)(=O)N3CCc4ccccc4C3)cc2)sc2cc(OC)ccc21	none
O=C(/C=C/c1ccco1)Nc1cc(Cl)ccc1C(=O)O	MsrA inhibitor 6.8 | MsrA conf 5.2
O=C(CC1S/C(=N/N=C/c2ccco2)NC1=O)Nc1ccccc1 (stereo unspecified)	MsrA inhibitor 5.3 | MsrA conf 5.3
CC(=O)c1ccc(COC(=O)c2cc3ccccc3oc2=O)cc1	MsrA inhibitor 8.3 | MsrA conf inactive
CCCCCCOc1ccc(/C=N/NC(=O)C2CC2)cc1	none
COc1ccc(/C=N/Nc2cc(C)nc3ccccc23)cc1	none
Oc1ccc(/C=N/Nc2ncnc3nc[nH]c23)cc1	MsrA inhibitor 6.9 | MsrA conf 5.6
CCOc1ccc(/C=C/C2=NNC(=O)CC2)cc1	MsrA inhibitor 6.7 | MsrA conf inactive
CCN(C(=O)CSc1nnc(-c2cccnc2)n1Cc1ccco1)c1ccccc1	none (no result: MsrA inhibitor, DAGLB inh, Pemphigus Ab inh, MsrA act, NadD block)
Cn1cc(/C=C(\NC(=O)c2ccccc2Cl)C(=O)NCCN2CCOCC2)c2ccccc21	MsrA inhibitor 4.8 (no result: Pemphigus Ab inh) | MsrA conf inactive
CCn1cc(C(=O)N2CCN(c3ccc(OC)cc3)CC2)c2cc(OC)c(OC)cc2c1=O	none
N#C/C(=N\O)c1nc2ccccc2s1	MsrA inhibitor 4.7 | MsrA conf inactive
Cn1cc(/C=C(\NC(=O)c2ccccc2)C(=O)N2CCOCC2)c2ccccc21	MsrA inhibitor 5.7 | MsrA conf inactive
COc1ccc(-n2c(SCC(=O)Nc3ccccc3-c3ccccc3)nnc2-c2ccco2)cc1	none (no result: MsrA inhibitor, DAGLB inh, Pemphigus Ab inh, MsrA act, NadD block)
CCCCNC(=S)N(C)/N=C/c1ccc(OCC(=O)Nc2ccc(OC)cc2)c(OC)c1	MsrA inhibitor 6.5 | MsrA conf inactive
Nc1nc(N)c2sc3nc(C(F)(F)F)cc(C(F)(F)F)c3c2n1	MsrA inhibitor 7.5 (no result: Pemphigus Ab inh) | MsrA conf inactive
N#Cc1cc(NC2CCCC2)c([N+](=O)[O-])cc1C#N	MsrA inhibitor 42.9 | MsrA conf inactive
CCC(CC)C(C(=O)NCc1ccccc1)N(C)Cc1ccc(Cl)c(Cl)c1 (stereo unspecified)	none (no result: DAGLB inh, Pemphigus Ab inh, MsrA act, NadD block)
O=[N+]([O-])c1cccc(OC[C@@H](O)CN2CCC(C(O)(c3ccccc3)c3ccccc3)CC2)c1	none (no result: MsrA inhibitor, DAGLB inh, Pemphigus Ab inh, MsrA act, NadD block)
COc1cc(N(C)C)ccc1C=c1c2ccccc2n2c1cc(-c1ccccc1)[n+]2C	none
